In PubChem BioAssay AID463173 (ICCB-Longwood Screening Facility, Harvard Medical School, 2010):
Hit rate of the full screen: of about 52,000 compounds, about 1,700 (3.3%) were called active. Only a selection was taken, and actives are over-represented in it overall. A number with no mark means an inactive call. Cut-off read from the data, not from the text of the source: active = survival mostly below about 52% (no sharp cut-off); inactive = mostly above about 56%.

What follows are compounds tested on Wild type (assay: S. aureus survival, RN4220 and DeltatarO strains – OD600, teichoic acid synthesis inhibitors, primary screen (AID 463173)). Conditions: S. aureus RN4220 wild type/DeltatarO growth, OD600, 18 h, stronger effect = lower value, screened at 18.75 µg/mL (by protocol).
For `COc1ccccc1CNC(=O)Cn1cc2c(n1)-c1c(oc(C(=O)N3CCOCC3)c1C)CC2`, the survival was 84%.
`CCOCCCNC(=O)C(c1ccccc1)N(Cc1ccc2c(c1)OCO2)C(=O)c1ccc(NC(C)=O)cc1` (stereo unspecified) was tested, and the survival was 70%.
For `CCCCN(C)CC(O)Cn1cc(/C=C/C(=O)c2ccc(OCC)cc2)c2ccccc21` (stereo unspecified), the survival was 21% (active).
Work on `Cc1cc(C)cc(NC(=O)COc2cccc3c(=O)n(C)ccc23)c1` yielded a survival of 72%.
Work on `Cc1c(Cl)cccc1NC(=O)CCOc1ccccc1` yielded a survival of 145%.
`CCN(c1cccc(C)c1)S(=O)(=O)c1cc(Br)cc2c1N(C(C)=O)C(C)C2` (stereo unspecified) gave a survival of 75%.
With `Cc1cc(C)c(NS(=O)(=O)c2ccc3c(c2)NC(=O)CCS3)c(C)c1` the survival was 60%.
In the case of `CCOc1ccc(NC(=O)C2CCCN(c3ccc(Sc4ccc(C)cc4)nn3)C2)cc1` (stereo unspecified), the survival is reported as 16% (active).
`O=C(Cn1nc(-c2ccc(Cl)cc2)c2ccccc2c1=O)Nc1cccc(C(F)(F)F)c1` gave a survival of 71%.
`CCc1ccc(CNCc2c(C(=O)O)n(Cc3cccc(F)c3)c3cc(OC)ccc23)cc1` showed a survival of 63%.
`COC(=O)c1ccc(CSc2nc3c([nH]c4ccccc43)c(=O)n2-c2ccc(Cl)cc2)o1` was tested, and the survival was 121%.
With `CSc1ccc(C(=O)Nc2ccc(-c3nc4ccccc4s3)c(O)c2)cc1` the survival was 0% (active).
`CCOc1ccc(CNC23CN4CN(CN(C4)C2)C3)cc1` was tested, and the survival was 99%.
`c1ccc(-n2ncc3c(NC4CCCC4)ncnc32)cc1` gave a survival of 121%.
With `O=C(c1cc(-c2cccc(Cl)c2)on1)N1CCCCC1` the survival was 66%.
`O=C(c1ccc2c(Cl)c3c(nc2c1)CCCC3)N1CCN(c2ccccc2F)CC1` was tested, and the survival was 0% (active).
With `Cc1ccc(O)c(-c2n[nH]c3c2C(c2ccc(F)cc2)N(Cc2ccco2)C3=O)c1` (stereo unspecified) the survival was 2% (active).
Compound `Cc1cccc(N2CCN(CCCNC(=O)Cn3ncc4c([nH]c5ccccc54)c3=O)CC2C)c1` (stereo unspecified) has a survival of 101%.
`Cc1cc(S(=O)(=O)C(CNC(=O)COc2ccccc2)c2cccs2)ccc1F` (stereo unspecified) was tested, and the survival was 153%.
Compound `CCOC(=O)c1ccc(NC(=O)c2c(NCc3cc(OC)c(OC)cc3OC)sc3c2CCCC3)cc1` has a survival of 85%.
In the case of `Cc1ccc(C(=O)N/C(=C/c2ccco2)C(=O)Nc2nccs2)cc1`, the survival is reported as 81%.
In the case of `COc1ccc2nc3oc(C(=O)Nc4cccc(C(F)(F)F)c4)cc3cc2c1`, the survival is reported as 66%.
In the case of `Cc1ccc(NCc2cc3cc4c(cc3n(CC(=O)Nc3ccc(C)cc3)c2=O)OCCO4)cc1`, the survival is reported as 0% (active).
For `Cc1cccc(C(=O)n2nc(C)c(S(=O)(=O)N3CCOCC3)c2C)c1`, the survival was 89%.
In the case of `CCCc1cc(=O)[nH]c(SCc2nc(-c3ccc(C)cc3)no2)n1`, the survival is reported as 73%.
In the case of `CC(=O)c1ccc(N2CCN(c3ccc(NC(=O)c4ccc(F)cc4)cc3C(=O)O)CC2)cc1`, the survival is reported as 14% (active).
Compound `CCN(CC)S(=O)(=O)c1ccc2c(c1)N(CC(=O)Nc1c(C)cccc1C)C(=O)C1CCCN21` (stereo unspecified) has a survival of 73%.
With `COc1cccc(Nc2sc(C(=O)c3ccc(Cl)cc3)c(N)c2C(=O)NCCc2ccc(OC)c(OC)c2)c1` the survival was 75%.
With `CCOC(=O)N1CCC(NC(=O)c2cnn(-c3cccc(Cl)c3C)c2C2CCN(C(=O)OC(C)(C)C)CC2)CC1` the survival was -3% (active).
`O=c1cc2nc(-c3ccccc3F)nc(SCc3ccc(Br)cc3)n2[nH]1` was tested, and the survival was -2% (active).
In the case of `Cc1ccc(C)c(N2CCN(Cc3nnc(-c4ccccc4)o3)CC2)c1`, the survival is reported as 87%.
Work on `CCOc1ccc(C(=O)Nc2ccc(-n3nncc3-c3ccccc3)cc2)cc1OCC` yielded a survival of 135%.
For `COc1cc(C(=O)Nc2nonc2-c2ccc(Cl)cc2)cc(OC)c1OC`, the survival was 94%.
`CCC(=O)N1CCc2cc(S(=O)(=O)N(C)c3cccc(C)c3)ccc21` showed a survival of 86%.
`Cc1ccc(Cl)cc1N1CCN(C(=O)c2ccc3c(Cl)c4c(nc3c2)CCCC4)CC1` showed a survival of 29%.
`CCN(Cc1ccccc1)S(=O)(=O)c1ccc(F)c(C(=O)Nc2cc(C(F)(F)F)ccc2Cl)c1` was tested, and the survival was -1% (active).
Compound `Cc1ccc(CCNC(=O)c2ccc(CSCc3ccc(C)cc3)o2)cc1` has a survival of 65%.
`CCCCS(=O)(=O)c1oc(-c2ccc(F)cc2)nc1S(=O)(=O)c1ccc(C)cc1` gave a survival of 33%.
Compound `Cc1nc2c(C(=O)NCc3ccccc3)c[nH]n2c(=O)c1Cc1ccccc1Cl` has a survival of 22%.
In the case of `CCOC(=O)c1cnc2c(ccc3ccccc32)c1Nc1ccccc1OCC`, the survival is reported as 109%.
In the case of `CCSc1nnc2n(-c3cccc(C)c3)c(=O)c3c4c(sc3n12)CCCC4`, the survival is reported as 81%.
`CCOc1ccc(CCNC(=O)c2cc3cc4cc(OC)ccc4nc3s2)cc1OCC` showed a survival of 117%.
In the case of `CCOc1ccc(CNS(=O)(=O)c2ccc3c(c2)CC(C)N3C(C)=O)cc1OC` (stereo unspecified), the survival is reported as 70%.
In the case of `Cc1ccc(-c2noc(CCC(=O)N(C)c3ccccc3F)n2)cc1`, the survival is reported as 4% (active).
Compound `COc1ccc(CNC(=O)c2ccc3c(c2)N(Cc2ccc(C)cc2)CCS3)cc1` has a survival of 93%.
`Nc1nc2n(n1)C(c1cccs1)CC(c1ccc(Cl)cc1Cl)N2` (stereo unspecified) was tested, and the survival was 106%.
`CCOC(=O)Cn1c(=O)n(CC2CCCO2)c2nc(-c3ccc(C)cc3)nc(C(N)=O)c21` (stereo unspecified) was tested, and the survival was 63%.
With `CN(C)c1ccc(CNC(=O)c2cc3cc(S(=O)(=O)N4CCCCC4)ccc3n2C)cc1` the survival was 0% (active).
For `COc1c(C)cccc1C(=O)Nc1cccc2ccc(C)nc12`, the survival was -14% (active).
In the case of `CC(C)(C)c1ccc(S(=O)(=O)Nc2ccc(O)c(Sc3nc4ccccc4s3)c2)cc1`, the survival is reported as 3% (active).
`CCOC(=O)c1c(C)n(-c2ccccc2)c2ccc(OC(=O)c3cccc(C)c3)cc12` was tested, and the survival was 50%.
`Cc1ccccc1CSc1cn(CCNC(=O)c2cccs2)c2ccccc12` showed a survival of 79%.
In the case of `CSc1ncc(C(=O)N2CCN(c3ccc(Cl)cc3)CC2)c(C)n1`, the survival is reported as 124%.
For `CCC(C)c1ccc(OCC(=O)Nc2ccc(-c3nc4ncccc4o3)cc2)cc1` (stereo unspecified), the survival was 60%.
For `CC(C)CCSc1nnc2n(-c3ccccc3)c(=O)c3c4c(sc3n12)CC(C)CC4` (stereo unspecified), the survival was 76%.
Compound `CCOc1ccc(-n2c(=O)c3c(C)c(C)sc3n(CC(=O)C(C)(C)C)c2=O)cc1` has a survival of 125%.
For `Cc1ccc(NC(=O)CSc2nccn2C2CCCC2)cc1Cl`, the survival was 125%.
`Cc1ccc(CCNC(=O)c2cc3c(s2)-c2ccccc2OC3)cc1` showed a survival of 95%.
`CCOC(=O)c1scc(-c2ccc(C)cc2)c1S(=O)(=O)Nc1ccc(OC)c(Cl)c1` gave a survival of 90%.
With `O=C(Nc1cc(-c2nc3ccccc3o2)ccc1Cl)c1ccc(Br)o1` the survival was 65%.
For `Cc1ccccc1Nc1c(-c2cccnc2)nc2ccc(Cl)cn12`, the survival was 81%.
`Cc1ccc(-n2ncc(C(=O)NCCCN3CCN(c4cccc(Cl)c4)CC3)c2-n2cccc2)cc1` was tested, and the survival was 59%.
Compound `COc1ccc(C(CNC(=O)c2ccc(C)cc2)N2CCOCC2)cc1` (stereo unspecified) has a survival of 92%.
With `COc1ccccc1OCCCn1c(C2CC(=O)N(c3ccc(F)cc3)C2)nc2ccccc21` (stereo unspecified) the survival was 101%.
For `O=C(Cn1nnc(-c2ccccc2)n1)N1CCCCC1`, the survival was 109%.
With `Cc1ccccc1SCC(=O)O` the survival was 106%.
For `COc1cccc(NC(=O)C2CC(=O)N(c3ccc(Br)cc3)C2)c1` (stereo unspecified), the survival was 63%.
Work on `CCN(CC)CC(=O)Nc1nc2ccc(OC)cc2s1` yielded a survival of 103%.
`CCOc1ccccc1NC(=O)Cn1c(=O)n(-c2ccccc2)c(=O)c2c1c1cc(C)ccc1n2C` was tested, and the survival was 84%.
In the case of `Cc1ccc(C(C)C)c(OCCCn2c(=O)oc3ccc(C)cc32)c1`, the survival is reported as -10% (active).
With `CC(C)(C)c1ccc(C(=O)N2CCCC(c3nc4c(nnn4Cc4cccc(F)c4)c(=O)[nH]3)C2)cc1` (stereo unspecified) the survival was 17%.
Compound `CCN(CC(O)COc1ccc(OCC(O)CN(CC)C2CCCCC2)cc1)C1CCCCC1` (stereo unspecified) has a survival of 109%.
In the case of `COc1ccc(-n2ccnc(NCc3ccccc3OC)c2=O)cc1`, the survival is reported as 85%.
In the case of `Cc1c(CCNS(=O)(=O)c2ccccc2)sc2nc(-c3ccc(Cl)cc3)nn12`, the survival is reported as 1% (active).
Work on `Cc1ccc2c(c1)-c1c(cnc3cc(-c4ccc(Cl)cc4)nn13)CO2` yielded a survival of 61%.
In the case of `Cc1ccc(NC(=O)CCC(=O)N2Cc3ccccc3Oc3ncccc32)cc1Cl`, the survival is reported as 82%.
Compound `CC(C)c1ccc(OC(=O)c2cc(-c3ccccc3)on2)cc1` has a survival of 106%.
Work on `CC(C)CC(=O)Nc1ccc(C(=O)OCc2cc(=O)n3nc(C(C)C)sc3n2)cc1` yielded a survival of 138%.
`O=C(NCC1CCCO1)C1CC(=O)N(c2ccccc2)C1` (stereo unspecified) was tested, and the survival was 123%.
`COc1ccc(C2c3c(n(C)c4ccccc34)C(=O)N2CC(=O)Nc2cccc(F)c2)cc1` (stereo unspecified) gave a survival of 85%.
`CCOc1ccccc1NS(=O)(=O)c1c(C(=O)OC)sc2cccc(F)c12` was tested, and the survival was -3% (active).
`O=C(NCCc1ccccc1)c1cc(-c2cccc(Cl)c2)on1` gave a survival of 87%.
For `CCOc1cc(C2c3c(-c4ccc(Br)cc4)n[nH]c3C(=O)N2c2ccc(Cl)cc2)ccc1O` (stereo unspecified), the survival was 42%.
For `Cc1ccc(Cc2nc3ccccc3nc2SCC(=O)N2CCC(C)CC2)cc1`, the survival was 77%.
`Cn1c(=O)c2c(nc(NCc3ccccc3)n2Cc2ccccc2)n(C)c1=O` showed a survival of 79%.
`O=C(Nc1ccc(F)cc1)Nc1csc2c1CCCC2` gave a survival of 12%.
In the case of `CCOc1ccc(NC(=O)c2sc(-n3nc(C)c(CCC(C)C)c3C)nc2C)cc1`, the survival is reported as 123%.
`COc1cc(OC)c(NC2(c3ccccc3)C(=O)c3ccccc3C2=O)cc1Cl` gave a survival of 65%.
With `N#C/C(=C/c1ccc(O)cc1)c1nc(-c2ccc(-c3ccccc3)cc2)cs1` the survival was 0% (active).
`CC(=O)c1cc(-c2ccc(F)cc2)n(CC(=O)Nc2cc(C)cc(C)c2)c1C` showed a survival of 66%.
In the case of `COc1ccc(CCNC(=O)CN2C(=O)COc3ccc(C)cc32)cc1OC`, the survival is reported as 71%.
